Measurements from the supplement of paper PMC10849652.
About 8,800 targets were measured; listed, in parts, are those with a hit and a random draw of the rest. About 0.5% of all pairs of compound and target were hits. A number with no mark means an inactive call.

Legend:
Experiment in all cases: log2 fold change, soluble protein after heating vs DMSO (PISA); higher = thermal stabilisation; K562 lysate, 10 uM; active = over 0.2 and 3.5 SD of the protein, either way, in both replicates (recomputed)
erlotinib = compound: C#Cc1cccc(Nc2ncnc3cc(OCCOC)c(OCCOC)cc23)c1 [erlotinib]
Outline: (§1)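 K562 pellets were dounce-homogenised in PBS pH 7.4 with 1 mM MgCl2, and the crude extract at 1 mg/mL protein was treated with 10 μM compound for 30 min. Aliquots were heated for 3 min across 48°C-58°C, pooled, and brought to 0.5% NP-40 at 4°C; soluble protein was the supernatant after 21,000xg for 90 min. Soluble protein was quantified by TMTpro 16plex LC-MS/MS with channel sums equalised, and reported as log2 fold change in thermal stability against DMSO controls, with values from duplicates.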

[1] = compound: C/C(=N\NC(=O)C1=CC(=CC=C1)S(=O)(=O)N2CCOCC2)/C3=C(C=CC(=C3)Cl)O
Outline: as §1

[2] = compound: C1=CC(=CC=C1C2=NC3=C(N2)C=C(C=C3)C(=O)N)OC4=CC=C(C=C4)Cl
Outline: as §1

[3] = compound: C1=CC2=C(C=CC(=C2)/C=C\3/C(=O)NC(=NCC4=CC=CS4)S3)N=C1
Outline: as §1

[4] = compound: C1=CC2=NC=CN=C2C=C1/C=C/3\C(=O)NC(=O)S3
Outline: as §1

[5] = compound: C1=CC=C(C=C1)C2=NC(=C(N2)C3=CC=NC=C3)C4=CC(=C(C=C4)Cl)O
Outline: as §1

[6] = compound: C1=CC=C2C(=C1)C3=NNC4=CC=CC(=C43)C2=O
Outline: as §1

[7] = compound: C1CCN(C1)C(=O)NC2=CC=CC(=C2)NC3=NC=C(C(=N3)NCCC4=CN=CN4)Br
Outline: as §1

[8] = compound: C1CN(CCC1(CC2=CC=C(C=C2)Cl)N)C3=NC=NC4=C3C=CN4
Outline: as §1

IRAK-1-4 Inhibitor I = compound: C1COCCN1CCN2C3=CC=CC=C3N=C2NC(=O)C4=CC(=CC=C4)[N+](=O)[O-] [IRAK-1-4 Inhibitor I]
Outline: as §1

ibrutinib = compound: C=CC(=O)N1CCC[C@@H](n2nc(-c3ccc(Oc4ccccc4)cc3)c3c(N)ncnc32)C1 [ibrutinib]
Outline: as §1

[9] = compound: CC(=O)c1cnc2ccc(-c3cc(Cl)c(O)c(Cl)c3)nc2c1N[C@H]1CC[C@H](CN(C)C)CC1
Outline: as §1

ralimetinib = compound: CC(C)(C)Cn1c(N)nc2ccc(-c3[nH]c(C(C)(C)C)nc3-c3ccc(F)cc3)nc21 [ralimetinib]
Outline: as §1

[10] = compound: CC(C)(O)CC(=O)NCCn1ccc2ncnc(Nc3ccc(Oc4cccc(C(F)(F)F)c4)c(Cl)c3)c21
Outline: as §1

[11] = compound: CC(C)C1=C2N=C(C=C(N2N=C1)NCC3=CC=CC=C3)NCCCCCCN
Outline: as §1

[12] = compound: CC1=C(C(CC(=O)N1)C2=CC=C(C=C2)C(F)(F)F)C(=O)NC3=C(C=C4C(=C3)C=NN4)F
Outline: as §1

[13] = compound: CC1=C(C2=C(C=C1)C(=O)C3=CC=CC=C3N2CCCN)C
Outline: as §1

[14] = compound: CC1=C(C=C(C=C1)NC(=O)C2=CC(=CC=C2)C(C)(C)C#N)NC3=CC4=C(C=C3)N=CN(C4=O)C
Outline: as §1

[15] = compound: CC1=C(C=C(C=C1)NC(=O)C2=CC(=CC=C2)N(C)C)NC(=O)C3=CC=C(C=C3)O
Outline: as §1

[16] = compound: CC1=CC=C(C=C1)SC2=C3C=C(SC3=CN=C2)C(=O)N
Outline: as §1

UniProt P07947, sequence (P07947 whole entry, looked up): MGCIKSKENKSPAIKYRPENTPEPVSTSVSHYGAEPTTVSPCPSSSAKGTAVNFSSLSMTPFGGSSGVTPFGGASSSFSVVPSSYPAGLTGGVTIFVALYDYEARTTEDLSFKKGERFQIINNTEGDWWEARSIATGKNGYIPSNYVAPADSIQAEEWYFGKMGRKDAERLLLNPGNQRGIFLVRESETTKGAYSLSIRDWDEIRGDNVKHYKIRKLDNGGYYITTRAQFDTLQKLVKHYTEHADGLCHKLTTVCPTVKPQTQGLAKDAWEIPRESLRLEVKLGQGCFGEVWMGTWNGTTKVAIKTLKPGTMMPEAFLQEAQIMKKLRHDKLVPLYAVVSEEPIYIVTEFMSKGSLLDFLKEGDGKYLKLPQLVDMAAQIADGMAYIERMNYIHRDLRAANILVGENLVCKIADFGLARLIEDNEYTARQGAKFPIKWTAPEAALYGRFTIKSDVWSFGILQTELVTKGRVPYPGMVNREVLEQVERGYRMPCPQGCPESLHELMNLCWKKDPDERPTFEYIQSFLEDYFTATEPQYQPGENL
UniProt Q9NWK9, sequence (Q9NWK9 whole entry, looked up): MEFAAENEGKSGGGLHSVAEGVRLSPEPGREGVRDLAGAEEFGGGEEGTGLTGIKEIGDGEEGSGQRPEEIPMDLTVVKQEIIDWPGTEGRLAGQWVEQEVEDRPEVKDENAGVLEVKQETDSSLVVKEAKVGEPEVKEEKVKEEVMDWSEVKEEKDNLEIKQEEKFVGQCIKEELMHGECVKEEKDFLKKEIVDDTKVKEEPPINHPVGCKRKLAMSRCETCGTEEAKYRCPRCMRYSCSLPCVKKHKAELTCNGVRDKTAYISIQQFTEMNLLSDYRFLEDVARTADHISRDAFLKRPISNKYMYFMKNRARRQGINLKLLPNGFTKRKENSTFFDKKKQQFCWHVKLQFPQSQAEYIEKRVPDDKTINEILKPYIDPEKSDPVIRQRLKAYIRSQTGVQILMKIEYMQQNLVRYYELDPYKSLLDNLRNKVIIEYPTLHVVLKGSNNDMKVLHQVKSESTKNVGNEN
UniProt O95619, sequence (O95619 whole entry, looked up): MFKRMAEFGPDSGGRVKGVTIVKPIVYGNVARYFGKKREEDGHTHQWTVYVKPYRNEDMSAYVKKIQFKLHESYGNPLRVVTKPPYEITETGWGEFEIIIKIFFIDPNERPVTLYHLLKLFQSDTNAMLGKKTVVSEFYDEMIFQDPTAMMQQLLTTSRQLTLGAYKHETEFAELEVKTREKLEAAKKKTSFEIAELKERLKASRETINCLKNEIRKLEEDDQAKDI
UniProt P49750, sequence (P49750 whole entry, looked up): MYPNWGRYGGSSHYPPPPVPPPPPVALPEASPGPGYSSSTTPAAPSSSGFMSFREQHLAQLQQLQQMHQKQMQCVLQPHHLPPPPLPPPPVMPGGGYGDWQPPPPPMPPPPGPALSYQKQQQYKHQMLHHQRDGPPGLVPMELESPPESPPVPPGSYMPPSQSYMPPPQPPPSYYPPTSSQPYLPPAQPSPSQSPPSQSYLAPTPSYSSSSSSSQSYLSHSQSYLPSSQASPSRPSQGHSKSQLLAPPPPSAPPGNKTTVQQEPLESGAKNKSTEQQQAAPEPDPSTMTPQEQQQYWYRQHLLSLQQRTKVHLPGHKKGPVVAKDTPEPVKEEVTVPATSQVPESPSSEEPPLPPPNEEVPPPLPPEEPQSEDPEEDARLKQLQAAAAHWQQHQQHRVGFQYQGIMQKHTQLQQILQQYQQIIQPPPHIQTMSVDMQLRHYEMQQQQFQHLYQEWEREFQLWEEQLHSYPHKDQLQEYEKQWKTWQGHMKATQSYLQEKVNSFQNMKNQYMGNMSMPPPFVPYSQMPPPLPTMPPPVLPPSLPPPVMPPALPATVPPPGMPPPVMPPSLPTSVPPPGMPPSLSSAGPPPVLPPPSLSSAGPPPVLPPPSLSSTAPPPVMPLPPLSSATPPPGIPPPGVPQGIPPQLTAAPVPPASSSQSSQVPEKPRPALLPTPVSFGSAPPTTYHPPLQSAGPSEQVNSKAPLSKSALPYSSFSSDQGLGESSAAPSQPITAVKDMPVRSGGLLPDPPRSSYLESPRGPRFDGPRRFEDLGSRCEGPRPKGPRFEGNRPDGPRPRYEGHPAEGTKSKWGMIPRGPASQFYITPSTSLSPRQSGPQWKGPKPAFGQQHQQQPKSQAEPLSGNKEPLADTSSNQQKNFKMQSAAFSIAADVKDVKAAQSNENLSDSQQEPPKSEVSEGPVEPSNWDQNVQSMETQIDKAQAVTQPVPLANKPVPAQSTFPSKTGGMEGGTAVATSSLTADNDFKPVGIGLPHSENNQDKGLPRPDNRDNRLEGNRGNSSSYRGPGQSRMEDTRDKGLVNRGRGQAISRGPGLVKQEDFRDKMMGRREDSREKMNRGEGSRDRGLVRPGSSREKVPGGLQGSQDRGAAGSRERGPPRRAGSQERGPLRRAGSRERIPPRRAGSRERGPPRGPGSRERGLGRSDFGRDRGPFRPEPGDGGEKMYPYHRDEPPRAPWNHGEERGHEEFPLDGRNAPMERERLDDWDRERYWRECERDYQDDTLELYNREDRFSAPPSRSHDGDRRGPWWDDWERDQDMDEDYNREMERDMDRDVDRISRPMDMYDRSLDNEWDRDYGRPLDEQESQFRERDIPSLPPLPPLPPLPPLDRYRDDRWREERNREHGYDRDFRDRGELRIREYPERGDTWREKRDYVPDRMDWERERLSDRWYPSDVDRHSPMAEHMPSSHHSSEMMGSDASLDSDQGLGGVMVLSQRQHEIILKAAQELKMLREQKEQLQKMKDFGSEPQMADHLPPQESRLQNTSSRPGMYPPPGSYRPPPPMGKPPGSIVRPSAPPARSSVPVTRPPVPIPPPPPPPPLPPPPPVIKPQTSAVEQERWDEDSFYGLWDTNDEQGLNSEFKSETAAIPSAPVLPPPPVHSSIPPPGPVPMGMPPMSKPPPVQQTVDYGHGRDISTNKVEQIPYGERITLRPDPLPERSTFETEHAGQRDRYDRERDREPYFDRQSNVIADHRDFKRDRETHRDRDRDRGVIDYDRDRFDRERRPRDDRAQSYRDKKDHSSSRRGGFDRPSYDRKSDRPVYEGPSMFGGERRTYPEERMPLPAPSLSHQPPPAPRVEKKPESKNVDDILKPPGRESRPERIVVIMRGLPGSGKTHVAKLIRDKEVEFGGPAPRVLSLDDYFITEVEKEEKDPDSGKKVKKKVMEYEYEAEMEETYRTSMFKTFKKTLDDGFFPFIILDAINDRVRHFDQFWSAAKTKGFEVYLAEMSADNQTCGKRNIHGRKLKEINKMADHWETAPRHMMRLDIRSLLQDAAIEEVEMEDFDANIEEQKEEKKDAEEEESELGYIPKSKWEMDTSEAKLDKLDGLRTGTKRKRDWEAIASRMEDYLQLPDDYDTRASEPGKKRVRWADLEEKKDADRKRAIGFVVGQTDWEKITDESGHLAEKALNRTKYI
UniProt Q86UV5, sequence (Q86UV5 whole entry, looked up): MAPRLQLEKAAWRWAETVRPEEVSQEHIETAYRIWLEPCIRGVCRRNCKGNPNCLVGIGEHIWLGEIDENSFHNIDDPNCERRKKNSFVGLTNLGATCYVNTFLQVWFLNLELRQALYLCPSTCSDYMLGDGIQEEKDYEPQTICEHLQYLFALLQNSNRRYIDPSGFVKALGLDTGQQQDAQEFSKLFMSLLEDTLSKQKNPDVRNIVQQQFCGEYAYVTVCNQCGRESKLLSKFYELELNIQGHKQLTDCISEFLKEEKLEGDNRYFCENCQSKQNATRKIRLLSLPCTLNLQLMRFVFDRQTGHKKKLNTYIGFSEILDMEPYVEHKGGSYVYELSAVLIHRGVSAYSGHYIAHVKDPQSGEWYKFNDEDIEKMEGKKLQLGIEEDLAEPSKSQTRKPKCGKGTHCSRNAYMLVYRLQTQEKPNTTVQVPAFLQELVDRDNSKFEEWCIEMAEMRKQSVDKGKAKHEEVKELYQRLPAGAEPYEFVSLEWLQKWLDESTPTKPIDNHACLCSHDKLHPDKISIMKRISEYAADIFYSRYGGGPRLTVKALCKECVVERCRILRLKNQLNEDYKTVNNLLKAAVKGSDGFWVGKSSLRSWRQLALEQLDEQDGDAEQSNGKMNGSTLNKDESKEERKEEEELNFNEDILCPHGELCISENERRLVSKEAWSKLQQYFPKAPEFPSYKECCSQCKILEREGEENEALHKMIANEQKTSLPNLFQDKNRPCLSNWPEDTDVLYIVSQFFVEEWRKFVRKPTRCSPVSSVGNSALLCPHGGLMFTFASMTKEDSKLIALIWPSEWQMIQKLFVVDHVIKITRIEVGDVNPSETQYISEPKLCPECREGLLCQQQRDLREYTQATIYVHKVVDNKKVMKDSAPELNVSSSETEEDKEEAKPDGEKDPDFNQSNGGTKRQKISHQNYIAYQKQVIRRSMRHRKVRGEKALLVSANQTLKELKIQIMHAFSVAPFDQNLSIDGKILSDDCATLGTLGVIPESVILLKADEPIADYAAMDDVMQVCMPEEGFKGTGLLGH
UniProt Q96K21, sequence (Q96K21 whole entry, looked up): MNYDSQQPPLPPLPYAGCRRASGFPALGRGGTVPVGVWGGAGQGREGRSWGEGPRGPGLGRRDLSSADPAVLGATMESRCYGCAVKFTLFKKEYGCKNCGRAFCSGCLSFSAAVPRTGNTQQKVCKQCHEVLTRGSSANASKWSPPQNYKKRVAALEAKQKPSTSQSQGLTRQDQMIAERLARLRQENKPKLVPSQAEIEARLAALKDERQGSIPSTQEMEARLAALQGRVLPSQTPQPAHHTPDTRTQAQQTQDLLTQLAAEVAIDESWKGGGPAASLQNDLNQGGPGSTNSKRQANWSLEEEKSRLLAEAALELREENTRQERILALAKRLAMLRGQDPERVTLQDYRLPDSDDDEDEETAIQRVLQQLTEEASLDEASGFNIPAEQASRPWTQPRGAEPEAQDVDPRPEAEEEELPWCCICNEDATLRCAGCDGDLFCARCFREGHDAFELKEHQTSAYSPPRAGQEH
UniProt Q9UBK9, sequence (Q9UBK9 whole entry, looked up): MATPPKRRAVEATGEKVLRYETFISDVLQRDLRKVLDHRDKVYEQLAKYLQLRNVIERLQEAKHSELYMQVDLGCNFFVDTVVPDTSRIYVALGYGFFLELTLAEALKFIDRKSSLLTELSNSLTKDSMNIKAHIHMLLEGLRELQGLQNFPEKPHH

Target | log2 fold change (erlotinib) | log2 fold change [1] | log2 fold change [2] | log2 fold change [3] | log2 fold change [4] | log2 fold change [5] | log2 fold change [6] | log2 fold change [7] | log2 fold change [8] | log2 fold change (IRAK-1-4 Inhibitor I) | log2 fold change (ibrutinib) | log2 fold change [9] | log2 fold change (ralimetinib) | log2 fold change [10] | log2 fold change [11] | log2 fold change [12] | log2 fold change [13] | log2 fold change [14] | log2 fold change [15] | log2 fold change [16]
XPO5 (UniProt Q9HAV4) | 0.026 | 0.024 | -0.02 | 0.005 | 0 | -0.003 | -0.044 | 0.008 | 0.035 | -0.015 | -0.041 | 0.003 | 0 | -0.043 | -0.039 | -0.014 | -0.01 | -0.004 | 0.043 | -0.01
ZNF318 (UniProt Q5VUA4) | 0.026 | -0.033 | -0.054 | -0.015 | -0.078 | 0.003 | 0.004 | 0.023 | 0.004 | 0.012 | 0.022 | -0.043 | 0.029 | -0.06 | 0.014 | 0.023 | 0.038 | -0.036 | 0.046 | 0.083
YLPM1 (UniProt P49750) | 0.026 | -0.04 | 0.035 | -0.043 | -0.018 | -0.004 | 0.022 | 0.044 | 0.019 | 0.027 | 0.028 | -0.044 | -0.002 | 0.022 | -0.006 | 0.301 (active) | -0.031 | -0.017 | 0 | -0.046
VPS39 (UniProt Q96JC1) | 0.015 | -0.022 | -0.005 | -0.003 | -0.002 | 0.015 | -0.007 | -0.034 | 0.031 | 0.019 | 0 | 0.021 | -0.012 | -0.056 | -0.004 | 0.014 | 0 | 0.016 | -0.014 | -0.005
USP48 isoform 8 (UniProt Q86UV5) | 0.001 | -0.059 | -0.011 | -0.008 | 0.005 | 0.02 | -0.02 | 0 | 0.018 | -0.014 | -0.02 | -0.014 | 0.004 | 0 | -0.005 | 0.007 | -0.005 | 0.001 | 0 | -0.01
ZMYM4 (UniProt Q5VZL5) | -0.023 | -0.068 | 0.027 | 0.073 | -0.099 | 0.042 | -0.088 | -0.09 | 0.015 | 0.005 | -0.079 | -0.004 | 0.055 | -0.025 | 0.051 | 0.026 | -0.089 | -0.011 | -0.012 | -0.001
YES1 (UniProt P07947) | -0.045 | 0.064 | 0.005 | -0.045 | -0.023 | -0.031 | -0.105 | 0.027 | 0.016 | 0.003 | 0.988 (active) | -0.012 | -0.259 | 0.511 (active) | 0.061 | 0.2 | 0.044 | 0.192 | -0.005 | -0.131
UXT isoform 2 (UniProt Q9UBK9) | 0.012 | -0.036 | 0.033 | 0.021 | -0.054 | 0.035 | 0.012 | -0.033 | 0.186 | 0.007 | -0.078 | -0.018 | -0.063 | -0.075 | 0.006 | -0.035 | -0.091 | 0 | -0.015 | -0.032
VPS35L (UniProt Q7Z3J2) | 0.005 | -0.016 | -0.028 | -0.001 | 0.002 | 0.006 | -0.038 | -0.028 | 0.006 | 0.04 | 0.011 | 0.023 | -0.003 | -0.032 | 0.003 | 0.007 | 0.018 | -0.021 | 0.009 | -0.005
WDR24 (UniProt Q96S15) | 0.023 | 0.014 | 0.029 | -0.042 | -0.018 | 0.058 | -0.012 | -0.034 | -0.007 | 0.034 | -0.044 | -0.016 | 0.025 | -0.022 | 0.041 | 0.055 | -0.011 | 0.033 | -0.034 | 0.021
VCPIP1 (UniProt Q96JH7) | -0.054 | -0.04 | -0.002 | 0.053 | -0.037 | 0.041 | 0.006 | 0 | 0.038 | -0.035 | 0.002 | 0.01 | 0.009 | 0.011 | -0.029 | -0.021 | -0.05 | -0.007 | 0.048 | -0.017
ZHX1 (UniProt Q9UKY1) | 0.02 | -0.094 | 0.082 | 0.051 | -0.027 | -0.027 | -0.077 | -0.119 | 0.026 | -0.055 | -0.026 | 0.015 | -0.007 | 0.034 | 0.127 | 0.109 | -0.144 | -0.053 | 0.024 | -0.013
YWHAQ (UniProt P27348) | 0.026 | 0.046 | 0.016 | 0.012 | 0.017 | 0.014 | 0.021 | -0.006 | 0.022 | 0.013 | -0.011 | -0.001 | -0.007 | 0.028 | 0 | -0.054 | 0.007 | -0.001 | 0.01 | 0.01
ZNHIT6 (UniProt Q9NWK9) | 0.059 | 0.475 | 0.062 | 0.024 | -0.007 | -0.008 | -0.068 | 0 | 0.014 | 0.003 | -0.01 | -0.097 | -0.032 | 0.005 | 0.001 | 0.036 | -0.02 | 0.032 | 0.018 | -0.029
ZFYVE19 (UniProt Q96K21) | -0.017 | -0.056 | 0.016 | -0.024 | -0.026 | 0.055 | 0.007 | -0.031 | 0.012 | -0.027 | -0.051 | -0.031 | -0.004 | 0.009 | -0.015 | -0.028 | -0.067 | -0.037 | -0.013 | -0.042
YEATS4 (UniProt O95619) | -0.017 | -0.018 | -0.018 | 0.045 | -0.079 | -0.013 | -0.027 | 0.007 | 0.034 | 0.002 | 0.02 | 0.016 | 0.003 | 0.009 | 0.001 | 0.01 | -0.004 | 0.041 | -0.035 | -0.039
